TTR transcr act – TTR transcription activators in neuroblastoma reporter cells, primary screen, cell-based, luminescence, SH-SY5Y, TTR promoter Gaussia luciferase; 100% = recombinant luciferase protein wells; activation, % at 16.7 µM; 92,000 tested, 1.3% active;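 active = activation above the mean of all tested compounds plus 3 SD, cut at about 9.5% in these data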;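 note: cells exposed to compounds for one day before reading; 0% = median of all test compound wells on the plate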
HuH7 TTR inh – TTR promoter reporter inhibitors in hepatoma cells, counter-screen for TTR transcription activator project, cell-based, luminescence, HuH7 hepatoma | shares compounds with TTR transcr act | HuH7 TTR promoter-Gaussia luciferase reporter | inhibition, % at 16.7 µM | 1,100 tested, 4% active | AID 1117279, 2014;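 active = average inhibition above the solvent-only control wells' mean plus 3 SD, cut at about 15% in these data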;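 note: 0% = cells with DMSO only and 100% = cells with inhibitor control FD; inhibitors lower well luminescence so higher value means more inhibition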
TTR up confirm – TTR transcription activators, retest, confirmation, cell-based, luminescence, SH-SY5Y, triplicate. shares compounds with TTR transcr act. activation, % at 16.7 µM. SHSY5Y TTR promoter Gaussia luciferase; 100% = purified Lucia enzyme wells, no cells. 1,100 tested, under 10 active;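 active = mean activation above a set limit taken from the earlier primary screen, cut at about 11% in these data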;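 note: 0% = DMSO-treated cells and 100% = recombinant Lucia luciferase without cells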
Active calls of the source: *. This excerpt belongs to a sample that is enriched for hits.

SMILES | TTR transcr act | others
CN1CCN(NC(=O)c2ccc(COc3ccccc3Br)o2)CC1 | 5
COc1ccc(CNCc2cc(Cl)ccc2O)cc1 | 10* | HuH7 TTR inh=3;TTR up confirm=0
CCOC(=O)[C@@]12CCC3=C1N(CCC3)C(=O)[C@H](CC(=O)NCc1ccccc1)C2 | 1
Cn1nc(CC(=O)NC2CCCCC2)c2ccccc2c1=O | 10* | HuH7 TTR inh=0;TTR up confirm=-1
Cc1nnc(SCCn2c(N3CCCCC3)nc3c2c(=O)[nH]c(=O)n3C)s1 | 1
COC(=O)C(C[N+](=O)[O-])C1=C(O)CC(C)(C)CC1=O (stereo not drawn) | 0
Cc1ccccc1Nc1nc(-c2ccccc2)c(C(=O)Nc2cccnc2)s1 | 13* | HuH7 TTR inh=-13;TTR up confirm=-1
Cc1ccc(C2CC(c3ccccc3)=NN2C(=S)Nc2ccccc2)o1 (stereo not drawn) | 11* | HuH7 TTR inh=25*;TTR up confirm=0
COc1ccc(NC(=O)C(OC(=O)CNC(=O)c2ccccc2)c2ccccc2)cc1F (stereo not drawn) | 0
Brc1ccc(-c2csc(N3CCNCC3)n2)cc1 | 1
COC(=O)[C@]12C[C@H](CC(=O)NCc3cccs3)C(=O)N(Cc3ccc4c(c3)OCO4)C1=C[C@H](C(C)C)O[C@@H]2C1CC1 | 0
CC(=O)c1noc(C)c1C(=O)Nc1nccs1 | -4
CN1C(c2ccccc2)CC2CN(c3ccccc3)C(=O)C21 (stereo not drawn) | 2
Cc1cccc(C)c1OCC(=O)Nc1ccc(S(=O)(=O)Nc2ccccn2)cc1 | 17* | HuH7 TTR inh=-4;TTR up confirm=0
Cc1ccnc(NC(=S)N2CC3CN(c4cccc(C(F)(F)F)c4)CC3C2)c1 (stereo not drawn) | 3
O=C(CCN1C(=O)C2CC=CCC2C1=O)N1CCN(c2ccccn2)CC1 (stereo not drawn) | 9.7* | HuH7 TTR inh=-10;TTR up confirm=0
CCC(C)(C)n1nnnc1C(c1ccc(C)cc1)N1CCN(C(=O)c2ccco2)CC1 (stereo not drawn) | 0
COc1ccc2c(C#CCCO)c(-c3ccc(S(C)(=O)=O)cc3)sc2c1 | -3
CC(C)c1ccccc1NC(=O)[C@@H]1CCCN1S(=O)(=O)c1cccc2cccnc12 | 0
CC(=O)c1sc2nc(C)cc(C)c2c1N | 23* | HuH7 TTR inh=-3;TTR up confirm=-1
COc1cc(/C=C/C(=O)c2ccccc2)cc(OC)c1OC | -4
COCCn1c(SCC(=O)Nc2ccc(S(N)(=O)=O)cc2)nc2ccccc21 | 9.8* | HuH7 TTR inh=-8;TTR up confirm=-1
CCOC(=O)[C@@]12CCC3=C1N(CCC3)C(=O)[C@H](CC(=O)NCCCOC)C2 | 0
Cn1nc(C(=O)NC2CCC(O)CC2)c2ccccc2c1=O (stereo not drawn) | 0
Cc1cc(C)c2c(N)c(C(=O)Nc3ccccc3Cl)sc2n1 | 12* | HuH7 TTR inh=-6;TTR up confirm=-1
SMILES | TTR transcr act | others
O=C(NC1CCCc2c1cnn2-c1ccc(F)cc1F)c1ccccc1 (stereo not drawn) | -2
O=S1(=O)c2ccc(N3CCC[C@H]3CO)cc2O[C@H]2CCN1C2 | 0
Cn1ccc2c(-c3ccc(C(C)(C)C)cc3)cc3c(c21)C1CCC3C1 (stereo not drawn) | -1
O=C1c2ccccc2C(=O)N1CCc1nc(-c2ccccn2)no1 | 0
CC(C)(C)C(=O)Nc1cc2nn(-c3ccccc3)nc2cc1Cl | -1
CC(C)(C)OC(=O)N1CCC(N[C@@H](Cc2c[nH]c3ccccc23)C(=O)NCC(c2ccccc2)c2ccccc2)(C(=O)NC2CCCCC2)CC1 | -2
CN1OC[C@@H]2CN(CC3CCCCC3)[C@H](c3ccc(-c4ccc(C#N)cc4)cc3)C[C@@H]21 | 3
COCCOC(=O)C1=C(C)Nc2ncnn2C1c1ccco1 (stereo not drawn) | 13* | HuH7 TTR inh=-10;TTR up confirm=1
COC(=O)[C@H]1C[C@]2(C(C=C(C)C)S(=O)(=O)c3ccccc3)c3ccccc3N[C@H]2N1 (stereo partly drawn) | 0
CC(=O)Nc1ccc(S(=O)(=O)Nc2ccc3ccccc3n2)cc1 | -1
NC(=O)c1oc2ccccc2c1NC(=O)c1nc2ccccc2s1 | -1
CC(C)CC(c1nnnn1Cc1ccco1)N1CCN(C2CCCC2)CC1 (stereo not drawn) | -2
COc1cc(C(=O)NCCC(=O)NCCc2ccc(Cl)cc2)cc(OC)c1OC | 0
Cc1ccc(-c2n[nH]c(=S)n2/N=C/c2cccs2)cc1 | 14* | HuH7 TTR inh=-16;TTR up confirm=0
NC(=O)C(NC(=O)OCc1ccccc1)c1ccccc1 (stereo not drawn) | -2
CC(C)[C@H]1/C(=C/C2CC2)N2C(=O)C[C@H](c3ccccc3)N=C2N1C | 4
c1coc(CSc2ncnc3c2oc2ccccc23)c1 | 1
CCOC(=O)c1c(C)[nH]c(C)c1C(=O)COC(=O)c1sccc1C | 11* | HuH7 TTR inh=-16;TTR up confirm=0
O=C(O)c1ccc(-n2nnnc2SCc2ccccc2F)cc1 | 0
C[C@H]1[C@@H](N(C)Cc2cccs2)CC[C@@]23CCCN2C(=O)CCC[C@@H]13 | -2
CCN(C(=O)[C@@H](C)[C@@H](O)c1ccc(C(C)=O)cc1)c1ccccc1 | 11* | HuH7 TTR inh=-4;TTR up confirm=0
Cc1ccccc1OCCn1c(S(=O)(=O)O)nc2c(N)ncnc21 | 9.9* | HuH7 TTR inh=-16;TTR up confirm=0
COC(=O)[C@]12C[C@H](CC(=O)NCc3cccs3)C(=O)N(Cc3ccc(Cl)cc3Cl)C1=C[C@H](C1CCCC1)O[C@@H]2C | 6
CCCCC#CC(CC)NCc1ccc(OC)cc1OC (stereo not drawn) | 2
O=C(NC12CC3CC(CC(C3)C1)C2)c1cc(F)c(F)cc1Cl | 0
SMILES | TTR transcr act | others
O=C(Nc1ccc(Br)cc1)OC1CC2CC1[C@H]1CCCCN1C2 (stereo partly drawn) | 2
COC(=O)c1sccc1NC(=O)Nc1cc(C)cc(C)c1 | -2
Cc1ccc(NC(=O)OC2CC3CC2[C@H]2CCCCN2C3)cc1 (stereo partly drawn) | -3
COc1ccc(CN(C)C[C@H]2Oc3c(NC(=O)Nc4ccccc4)cccc3C(=O)N([C@H](C)CO)C[C@@H]2C)cc1 | -3
O=c1[nH]c2ccccc2nc1N1CCOCC1 | 0
CN1C(=O)C(c2cn(C)c3ccccc23)(c2cn(C)c3ccccc23)c2ccccc21 | 0
CC(C)(C)S(=O)N1Cc2ccc(CO)cc2[C@H]1CCO (stereo partly drawn) | 3
Cc1cc(C(=O)N/N=C/c2cccc(OC(=O)c3cccc(Br)c3)c2)n[nH]1 | -2
O=C(COC(=O)COc1ccccc1)Nc1ccc2c(c1)OCCO2 | -1
C=CCN(C)C(C#Cc1ccccc1)Cc1ccccc1 (stereo not drawn) | 0
CCOc1ccc(N2C(=O)CC(NCCc3ccncc3)C2=O)cc1 (stereo not drawn) | 0
CCCC[C@H](C(=O)N(CC)c1ccccc1)[C@@H](O)c1ccc(C(C)=O)cc1 | 1
CCCC1CCC2(CCCN2CCOC(=O)Nc2ccc(OC)cc2)CC1 (stereo not drawn) | 1
CCOC(=O)C1=C(C)NC(=S)NC1c1ccc(OC(=O)c2ccco2)cc1 (stereo not drawn) | -1
O=C(NCCNS(=O)(=O)c1ccc(C(F)(F)F)cc1)N1CCOCC1 | 12* | HuH7 TTR inh=-6;TTR up confirm=0
CCOC(=O)Cc1csc(NC(=O)CCC(=O)O)n1 | 2
CCCCCCCOC(=O)C1=C(C)Nc2ncnn2C1c1cccs1 (stereo not drawn) | -2
